Test results reported in the supplement of paper PMC8728848.
About 410 targets per protein were measured; listed, in parts, are those with the strongest signals and a random draw of the rest.

What was measured:
Assay in all cases: glycan array binding signal (z-score within array); higher = stronger binding
Details in all cases: glycan notation: IUPAC condensed, linker removed
[1] = target: GalNAc(b1-3)Gal(a1-4)Gal(b1-4)GlcNAc
Procedure, shortened: (§1)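 The Consortium for Functional Glycomics database supplied 3228 glycan arrays, of which those lacking an available protein sequence were dropped. The binding signal, a within-array Z-score, was averaged across arrays of the same protein sequence and across linkers. Negative scores can be read as non-binding.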

[2] = target: GalNAc(b1-3)Gal(a1-6)Gal(b1-4)Glc
Procedure, shortened: as §1

[3] = target: Glc(a1-4)Glc(a1-4)Glc(a1-4)Glc
Procedure, shortened: as §1

[4] = target: GlcNAc(a1-4)Gal(b1-4)GlcNAc(b1-3)Gal(b1-4)GlcNAc(b1-3)Gal(b1-4)GlcNAc
Procedure, shortened: as §1

GlcNAc(b1-3)Gal = target: GlcNAc(b1-3)Gal
Procedure, shortened: as §1

GlcNAc(b1-3)Gal(b1-4)Glc = target: GlcNAc(b1-3)Gal(b1-4)Glc
Procedure, shortened: as §1

[5] = target: GlcNAc(b1-3)Gal(b1-4)GlcNAc
Procedure, shortened: as §1

[6] = target: GlcNAc(b1-3)Gal(b1-4)GlcNAc(b1-3)Gal(b1-4)GlcNAc(b1-2)[GlcNAc(b1-3)Gal(b1-4)GlcNAc(b1-3)Gal(b1-4)GlcNAc(b1-6)]Man(a1-6)[GlcNAc(b1-3)Gal(b1-4)GlcNAc(b1-3)Gal(b1-4)GlcNAc(b1-2)Man(a1-3)]Man(b1-4)GlcNAc(b1-4)[Fuc(a1-6)]GlcNAc
Procedure, shortened: as §1

[7] = target: GlcNAc(b1-3)Gal(b1-4)GlcNAc(b1-3)Gal(b1-4)GlcNAc(b1-3)Gal(b1-4)GlcNAc(b1-2)[GlcNAc(b1-3)Gal(b1-4)GlcNAc(b1-3)Gal(b1-4)GlcNAc(b1-3)Gal(b1-4)GlcNAc(b1-6)]Man(a1-6)[GlcNAc(b1-3)Gal(b1-4)GlcNAc(b1-3)Gal(b1-4)GlcNAc(b1-3)Gal(b1-4)GlcNAc(b1-2)Man(a1-3)]Man(b1-4)GlcNAc(b1-4)[Fuc(a1-6)]GlcNAc
Procedure, shortened: as §1

[8] = target: GlcNAc(b1-3)Gal(b1-4)GlcNAc(b1-3)Gal(b1-4)GlcNAc(b1-3)Gal(b1-4)GlcNAc(b1-3)Gal(b1-4)GlcNAc(b1-2)[GlcNAc(b1-3)Gal(b1-4)GlcNAc(b1-3)Gal(b1-4)GlcNAc(b1-3)Gal(b1-4)GlcNAc(b1-3)Gal(b1-4)GlcNAc(b1-6)]Man(a1-6)[GlcNAc(b1-3)Gal(b1-4)GlcNAc(b1-3)Gal(b1-4)GlcNAc(b1-3)Gal(b1-4)GlcNAc(b1-3)Gal(b1-4)GlcNAc(b1-2)Man(a1-3)]Man(b1-4)GlcNAc(b1-4)[Fuc(a1-6)]GlcNAc
Procedure, shortened: as §1

[9] = target: GlcNAc(b1-4)GlcNAc(b1-4)GlcNAc
Procedure, shortened: as §1

[10] = target: GlcNAc(b1-6)Gal(b1-4)GlcNAc
Procedure, shortened: as §1

Kdn(a2-6)Gal(b1-4)GlcNAc = target: Kdn(a2-6)Gal(b1-4)GlcNAc
Procedure, shortened: as §1

[11] = target: Man(a1-2)Man(a1-6)[Man(a1-3)]Man(a1-6)[Man(a1-2)Man(a1-2)Man(a1-3)]Man(b1-4)GlcNAc(b1-4)GlcNAc
Procedure, shortened: as §1

Man(a1-6)Man = target: Man(a1-6)Man
Procedure, shortened: as §1

[12] = target: Neu5Ac(a2-3)Gal(b1-3)GlcNAc(b1-2)Man
Procedure, shortened: as §1

[13] = target: Neu5Ac(a2-3)Gal(b1-3)[GlcNAc(b1-6)]GalNAc
Procedure, shortened: as §1

[14] = target: Neu5Ac(a2-3)Gal(b1-3)[Neu5Ac(a2-6)]GlcNAc(b1-3)[Fuc(a1-3)[Gal(b1-4)]GlcNAc(b1-6)]Gal(b1-4)Glc
Procedure, shortened: as §1

[15] = target: Neu5Ac(a2-3)Gal(b1-3)]Neu5Ac(a2-3)Gal(b1-4)]GlcNAc
Procedure, shortened: as §1

[16] = target: Neu5Ac(a2-3)Gal(b1-4)GlcNAc(b1-3)Gal(b1-4)GlcNAc(b1-3)Gal(b1-4)GlcNAc
Procedure, shortened: as §1

[17] = target: Neu5Ac(a2-3)Gal(b1-4)GlcNAc(b1-3)Gal(b1-4)[Fuc(a1-3)]GlcNAc
Procedure, shortened: as §1

[18] = target: Neu5Ac(a2-3)Gal(b1-4)[Fuc(a1-3)]GlcNAc(b1-3)GalNAc
Procedure, shortened: as §1

[19] = target: Neu5Ac(a2-3)[GalNAc(b1-4)]Gal(b1-4)Glc
Procedure, shortened: as §1

Neu5Ac(a2-6)Gal(b1-4)Glc = target: Neu5Ac(a2-6)Gal(b1-4)Glc
Procedure, shortened: as §1

[20] = target: Neu5Ac(a2-6)Gal(b1-4)GlcNAc
Procedure, shortened: as §1

[21] = target: Neu5Ac(a2-6)Gal(b1-4)GlcNAc(b1-3)Gal(b1-4)GlcNAc
Procedure, shortened: as §1

[22] = target: Neu5Ac(a2-6)Gal(b1-4)GlcNAc(b1-3)Gal(b1-4)GlcNAc(b1-3)Gal(b1-4)GlcNAc(b1-2)Man(a1-3)[Neu5Ac(a2-6)Gal(b1-4)GlcNAc(b1-3)Gal(b1-4)GlcNAc(b1-3)Gal(b1-4)GlcNAc(b1-2)Man(a1-6)]GalNAc
Procedure, shortened: as §1

Neu5Ac(a2-6)GalNAc = target: Neu5Ac(a2-6)GalNAc
Procedure, shortened: as §1

[23] = target: Neu5Ac(a2-8)Neu5Ac(a2-8)Neu5Ac(a2-8)Neu5Ac(a2-3)[GalNAc(b1-4)]Gal(b1-4)Glc
Procedure, shortened: as §1

Neu5Ac(b2-6)GalNAc = target: Neu5Ac(b2-6)GalNAc
Procedure, shortened: as §1

[24] = target: Neu5Gc(a2-3)Gal(b1-4)GlcNAc(b1-3)Gal(b1-4)GlcNAc(b1-2)Man(a1-3)[Neu5Gc(a2-3)Gal(b1-4)GlcNAc(b1-3)Gal(b1-4)GlcNAc(b1-2)Man(a1-6)]Man(b1-4)GlcNAc(b1-4)GlcNAc
Procedure, shortened: as §1

[25] = target: Neu5Gc(a2-8)Neu5Gc(a2-3)Gal(b1-4)GlcNAc
Procedure, shortened: as §1

B1: Epa19 (Candida glabrata) (protein)
chain: MGSSHHHHHHSSGLVPRGSHMASSKDPTRFPIGCSPQVLKTQPGLAVKLYSYGHPVPGCSYITYQYPDFPRSGYKKERKLADITGVNGKIDIDLKPNDPCRVLTGHLPSNYNYPDTLTYTNFTMILYGYFQPKVTGYHTFNLEADDLLFMNLGAGNAFDCCKAESTLDNFGNYQSYSLWGSDYAKANITVFLVSGVYYPIRLFYVNRDNNAVIDFSFTTEFDKEKVHDFTSYFFSASDGEQCPGSV
glycan array binding signal (z-score) [1]: -0.192
glycan array binding signal (z-score) [2]: -0.525
glycan array binding signal (z-score) [3]: 0.084
glycan array binding signal (z-score) [4]: -0.551
glycan array binding signal (z-score) (GlcNAc(b1-3)Gal): -1.24
glycan array binding signal (z-score) (GlcNAc(b1-3)Gal(b1-4)Glc): -0.077
glycan array binding signal (z-score) [5]: -0.29
glycan array binding signal (z-score) [6]: 3.06
glycan array binding signal (z-score) [7]: 2.24
glycan array binding signal (z-score) [8]: 2.39
glycan array binding signal (z-score) [9]: -0.295
glycan array binding signal (z-score) [10]: 0.368
glycan array binding signal (z-score) (Kdn(a2-6)Gal(b1-4)GlcNAc): -0.099
glycan array binding signal (z-score) [11]: -0.373
glycan array binding signal (z-score) (Man(a1-6)Man): 0.479
glycan array binding signal (z-score) [12]: -1.47
glycan array binding signal (z-score) [13]: -0.681
glycan array binding signal (z-score) [14]: -0.06
glycan array binding signal (z-score) [15]: 1.09
glycan array binding signal (z-score) [16]: 0.026
glycan array binding signal (z-score) [17]: -0.678
glycan array binding signal (z-score) [18]: 3.04
glycan array binding signal (z-score) [19]: 0.603
glycan array binding signal (z-score) (Neu5Ac(a2-6)Gal(b1-4)Glc): -0.768
glycan array binding signal (z-score) [20]: -0.869
glycan array binding signal (z-score) [21]: -1.3
glycan array binding signal (z-score) [22]: 3.53
glycan array binding signal (z-score) (Neu5Ac(a2-6)GalNAc): -0.465
glycan array binding signal (z-score) [23]: -0.059
glycan array binding signal (z-score) (Neu5Ac(b2-6)GalNAc): -0.238
glycan array binding signal (z-score) [24]: -0.264
glycan array binding signal (z-score) [25]: -0.386
